Experimental data as given in ChEMBL document CHEMBL1157539, “Thousands of chemical starting points for antimalarial lead identification” (Nature, 2010).

Experiments:
Format in all cases: functional
Plasmodium falciparum [1] = assay: GSK_TCMDC: Inhibition of Plasmodium falciparum 3D7 in whole red blood cells, using parasite LDH activity as an index of growth. Test compounds present at 2uM
Plasmodium falciparum [2] = assay: GSK_TCMDC: Inhibition of Plasmodium falciparum Dd2 in whole red blood cells, using parasite LDH activity as an index of growth. Test compounds present at 2uM
HepG2 = assay: GSK_TCMDC: Percent inhibition of human HepG2 cell line. Test compounds present at 10uM.

Structure (SMILES)	Inhibition (Plasmodium falciparum [1]) [%]	Inhibition (Plasmodium falciparum [2]) [%]	Inhibition (HepG2) [%]
CCCN(CCC)CCCCC(C)Nc1c2ccc(Cl)cc2nc2ccc(OC)cc12.Cl (configuration not stated)	100	100	42
CCc1cn(CCS(C)(=O)=O)c2ccc(C(=O)N[C@@H](Cc3ccccc3)[C@H](O)CNC(C)(C)CCCC(C)C)cc12.O=CO	87	96	16
O=C(CC1CCCC1)Nc1ccc2c(c1)CCC2	93	0	0
COc1ccc2nccc([C@@H](O)CN3CCC(NCc4nc5cc(F)ccc5o4)CC3)c2c1.O=C(O)C(=O)O	100	12	14
CCOc1ccc2c(=NN=Cc3ccc(OC)c(OC)c3)cc(C)[nH]c2c1	100	58	22
Cc1ccc(O)c(-c2cc(C(=O)Nc3ccc(S(=O)(=O)N4CCCCCC4)cc3)[nH]n2)c1	100	80	25
CCCCCCP(=O)(COc1ccc(CCN(CC(O)COc2cccc3[nH]c(C(N)=O)cc23)CC(O)COc2cccc3[nH]c(C(N)=O)cc23)cc1)OCCCC (configuration not stated)	99	97	0
COc1ccc2nccc([C@@H](O)CN3CCC(NC(=O)c4ccc(Cl)c([N+](=O)[O-])c4)CC3)c2c1	88	43	14
Clc1ccc2nc(-c3cccnc3)[nH]c2c1	92	97	0
O=C(Nc1cc(Cl)ccc1O)c1ccc(Oc2ccc(C(=O)Nc3cc(Cl)ccc3O)cc2)cc1	97	91	32
COc1ccc2[nH]ccc(=NN=Cc3ccc(Cl)cc3)c2c1	100	72	9
Cc1ccc(S(=O)(=O)n2cc(-c3ccnc(N)c3)c3cc(Br)cnc32)cc1	98	31	8
O=C(N[C@H]1CCN(CCc2ccc(O[C@H]3CCNC3)c(Cl)c2)C1)c1ccc(Cl)c(Cl)c1.O=C(O)C(F)(F)F	100	0	26
CCOC(=O)Nc1cc(-c2csc(N=C(N)N)n2)cc([N+](=O)[O-])c1	100	88	12
FC(F)(F)c1ccc2[nH]c(-c3cccc(-c4cccc(CNCCc5ccncc5)c4)c3)nc2c1.O=C(O)C(F)(F)F	99	97	31
Cc1cccc2nc(-c3ccc(-c4ccc(NC(=O)NC5CC5c5ccccc5)cc4)cc3)[nH]c12 (configuration not stated)	96	3	28
COc1ccc2ncc(F)c(CCN3C4CCC3CC(NCc3ccc5c(c3)OCCO5)C4)c2n1.Cl (configuration not stated)	100	35	27
CCCCCN1CCN(Cc2cccc(NC(=O)c3ccc(Cl)c(Cl)c3)c2)CC1.O=C(O)C(F)(F)F	90	33	24
N#Cc1cccc(NC(=O)Nc2ccc(-c3ccc(-c4nc5cc(C(F)(F)F)ccc5[nH]4)cc3)cc2)c1	100	100	51
COc1cc2c(Nc3cccc(NC(=O)c4ccccc4)c3)ncnc2cc1OCCCN1CCOCC1	100	100	0

Structure (SMILES)	Inhibition (Plasmodium falciparum [1]) [%]	Inhibition (Plasmodium falciparum [2]) [%]	Inhibition (HepG2) [%]
Cc1cc(OCCCN2CCC(NS(=O)(=O)c3cccc(Br)c3)CC2)c2ccccc2n1	95	28	28
Nc1nc(N)c2c(Cc3ccc(Br)cc3)cccc2n1	99	20	28
Fc1cc(Cl)ccc1Nc1ccnc2cc(-c3scnc3CNCCN3CCOCC3)ccc12	99	84	0
O=C(Nc1cccc(-c2ccc(-c3nc4cc(F)ccc4[nH]3)cc2)c1)c1cccnc1	100	92	27
O=[N+]([O-])c1ccc(N2CCCN(C(=S)Nc3ccc(F)cc3Br)CC2)nc1	100	99	4
Br.CCCCCCCN(CCCCCCC)CCNc1cc(C)nc2ccccc12	89	31	39
COc1ccc(C)c(Nc2ccnc(Nc3ccc(-c4cnc[nH]4)cc3)n2)c1.Cl	97	6	40
CC(C)NCc1ccc(-c2cccc(NC(=O)c3cccc(C#N)c3)c2)cc1.O=C(O)C(F)(F)F	100	78	9
CC1CCC(NCc2c(O)ccc3ccccc23)CC1.Cl (configuration not stated)	95	77	13
O=C(Cc1cccc(OCCCN(Cc2cccc(C(F)(F)F)c2Cl)CC(c2ccccc2)c2ccccc2)c1)NCc1ccco1	94	84	2
COc1ccc(Nc2nccc(N3CCC(NC(=O)Nc4cccc(OC)c4)C3)n2)cc1 (configuration not stated)	99	48	23
CC(C)NCc1ccc(-c2ccc(NC(=O)c3ccc(Cl)cc3)cc2)cc1.O=C(O)C(F)(F)F	90	8	60
COc1cc(OC)cc(C(=O)Nc2nc(-c3ccccn3)cs2)c1	97	72	47
CCc1ccc(CN(Cc2ccc(C)cc2)Cc2ccc(NC(C)=O)cc2)cc1	89	79	6
CCOc1ccc2c(=NN=Cc3ccccc3OC)cc(C)[nH]c2c1	99	93	11
CNC(=O)c1cnc(Nc2ccc(N3CCOCC3)cc2)nc1Nc1cccc(OC)c1.O=C(O)C(F)(F)F	96	41	2
Cc1cc(C(=O)NCc2ccc(-c3c(C)noc3C)cc2)n(-c2ccccc2)n1	92	90	4
CN(C)CCn1c(=N)n(CC(O)c2ccc(Cl)c(Cl)c2)c2ccccc21.Cl (configuration not stated)	99	6	20
CC(C)(C)Cn1cc(-c2ccc(C(=O)NCCc3ccc(S(C)(=O)=O)cc3)cc2)c(N)n1.CC(C)(C)Cn1ncc(-c2ccc(C(=O)NCCc3ccc(S(C)(=O)=O)cc3)cc2)c1N.O=C(O)C(F)(F)F	86	10	7
Cl.O=C(C(=O)c1ccc(Nc2ccnc3cc(-c4ccccn4)ccc23)cc1)c1ccccc1	93	34	22

Structure (SMILES)	Inhibition (Plasmodium falciparum [1]) [%]	Inhibition (Plasmodium falciparum [2]) [%]	Inhibition (HepG2) [%]
CC(C)c1ccc(CN(C)CCCCNC(=O)c2ccc(NC(=O)c3ccc(Cl)cc3)cc2)cc1	92	0	17
COc1cccc(NC(=O)CSc2nc(-c3ccccc3Cl)ns2)c1	99	100	7
Cl.Cn1ncc2c3c(CCN4CCC(NCc5ccc6c(c5)NC(=O)CO6)CC4)c(Cl)cnc3ccc21	100	92	18
CC(C)c1ccc(CN2CCC(NC(=O)c3ccc(-c4cccc(F)c4)s3)CC2)cc1.O=C(O)C(F)(F)F	83	12	47
CNC(=O)c1cnc(Nc2ccc(OCC(O)CN(C)C)cc2)nc1Nc1cccc(Br)c1.O=C(O)C(F)(F)F (configuration not stated)	100	100	68
O=C(Nc1ccc(Cl)cc1)Nc1ccc(Cn2ncc(N3CCCNCC3)c(Cl)c2=O)cc1.O=C(O)C(F)(F)F	85	11	49
Cc1cc(OCCCNC(=N)c2ccc3ccccc3c2)c(C(C)C)cc1Cl.Cc1ccc(S(=O)(=O)O)cc1	95	10	89
O=C(c1cc(-c2ccco2)n[nH]1)N1CCN(S(=O)(=O)c2ccc(Br)cc2)CC1	95	90	1
COc1cccc(C(=O)Nc2sc3c(c2C(N)=O)CCCC3)c1OC	99	8	6
CC(C)Cc1ccc(N2CCN(CCCCNC(=O)c3ccc(NC(=O)c4cc(C(F)(F)F)cc(C(F)(F)F)c4)cc3)CC2)cc1	100	100	15
Cc1[nH]c(C)c(-c2ccc(-c3ccc(C(F)(F)F)cc3C(F)(F)F)nc2)c(=O)c1Br	97	97	30
Cc1cc(=NN=Cc2cccc(F)c2)c2cccc(C)c2[nH]1	100	53	14
Cc1nc(-c2cccc(C(=O)Nc3cnc4ccccc4c3)c2)no1.O=C(O)C(F)(F)F	85	12	15
CCOC(=O)c1cc2c(CCN3C(=O)c4ccccc4C3=O)cn(C)c2cc1-c1ccncc1	100	90	99
CCCN(CCC)C(=O)c1cc(C(=O)N[C@@H](Cc2ccccc2)[C@H](O)CNCc2cccc(C(F)(F)F)c2)cc(N2CCCCS2(=O)=O)c1	99	74	0
Cl.OC(c1cc(C(F)(F)F)nc2c(F)cccc12)C1CCCCN1 (configuration not stated)	98	74	0
COc1ccc(NC(=O)N2CCCN(CCCCCNC(=O)/C=C/c3ccc(C(F)(F)F)cc3)CC2)cc1Cl	93	0	21
CC1(C)C(N(O)C(=O)Nc2ccc(Cl)c(Cl)c2)N(c2ccc(Cl)c(Cl)c2)C(=O)N1CCc1ccccc1 (configuration not stated)	91	93	10
COc1ccc(C=CC(=O)NC(=O)c2ccccc2OC(=O)c2ccccc2)cc1OC	87	90	12
